Screening data (PubChem)
Only some compounds are listed: those with a hit (about 2.9% of all), similar ones and a draw of the others.
KDM5B inhibitor – KDM5B demethylase inhibition. AID 1347165. Potency, µM (highest dose often 57.7 µM), usual class: inhibitors. 220,000 tested, 2.6% active. Q9UGL1. KDM5B demethylase, FDH-coupled NADH fluorescence (FDH is formaldehyde dehydrogenase); further: potency means the concentration at half of the fitted maximal effect; 0% is about no effect; nearly all actives have a fitted effect of over 70% in size
Target sequence (Q9UGL1 whole entry, looked up): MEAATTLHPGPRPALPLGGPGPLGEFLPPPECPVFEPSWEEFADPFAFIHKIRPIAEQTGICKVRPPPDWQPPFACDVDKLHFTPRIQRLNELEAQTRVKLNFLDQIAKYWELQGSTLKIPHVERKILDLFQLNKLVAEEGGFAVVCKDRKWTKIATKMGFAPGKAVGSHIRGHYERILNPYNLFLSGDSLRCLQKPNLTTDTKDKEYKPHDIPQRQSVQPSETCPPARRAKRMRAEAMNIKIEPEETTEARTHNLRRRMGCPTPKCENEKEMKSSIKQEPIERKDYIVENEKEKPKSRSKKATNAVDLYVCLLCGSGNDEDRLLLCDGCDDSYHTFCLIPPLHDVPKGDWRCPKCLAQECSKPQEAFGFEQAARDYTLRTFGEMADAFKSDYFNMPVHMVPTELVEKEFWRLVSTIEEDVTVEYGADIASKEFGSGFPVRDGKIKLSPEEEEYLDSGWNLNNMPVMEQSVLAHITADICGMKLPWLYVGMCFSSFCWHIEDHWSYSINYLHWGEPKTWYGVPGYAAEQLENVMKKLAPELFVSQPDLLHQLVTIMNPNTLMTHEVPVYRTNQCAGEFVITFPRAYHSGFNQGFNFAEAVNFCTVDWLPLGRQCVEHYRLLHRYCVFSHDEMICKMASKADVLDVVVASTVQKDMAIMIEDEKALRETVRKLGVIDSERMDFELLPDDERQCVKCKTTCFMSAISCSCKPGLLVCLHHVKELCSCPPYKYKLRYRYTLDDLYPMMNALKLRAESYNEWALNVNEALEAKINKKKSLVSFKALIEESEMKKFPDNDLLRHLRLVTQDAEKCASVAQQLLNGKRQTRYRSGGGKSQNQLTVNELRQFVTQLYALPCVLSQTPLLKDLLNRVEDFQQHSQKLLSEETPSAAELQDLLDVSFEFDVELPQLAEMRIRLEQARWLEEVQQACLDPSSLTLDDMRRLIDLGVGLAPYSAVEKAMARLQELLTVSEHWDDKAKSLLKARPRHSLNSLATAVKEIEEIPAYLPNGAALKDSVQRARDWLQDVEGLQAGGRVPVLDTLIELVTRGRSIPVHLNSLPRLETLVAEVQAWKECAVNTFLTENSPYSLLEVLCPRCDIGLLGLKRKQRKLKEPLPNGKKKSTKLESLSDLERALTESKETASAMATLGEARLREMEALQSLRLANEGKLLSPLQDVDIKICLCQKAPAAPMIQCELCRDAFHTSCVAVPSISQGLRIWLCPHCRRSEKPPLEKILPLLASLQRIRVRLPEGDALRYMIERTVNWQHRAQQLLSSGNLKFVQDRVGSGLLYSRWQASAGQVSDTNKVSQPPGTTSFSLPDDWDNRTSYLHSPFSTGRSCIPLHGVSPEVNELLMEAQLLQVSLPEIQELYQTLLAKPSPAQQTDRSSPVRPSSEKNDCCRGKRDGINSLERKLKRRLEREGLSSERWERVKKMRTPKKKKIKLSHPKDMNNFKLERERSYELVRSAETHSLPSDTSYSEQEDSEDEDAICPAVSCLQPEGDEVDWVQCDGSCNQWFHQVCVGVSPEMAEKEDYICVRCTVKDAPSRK
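Coupled FDH/NAD⁺ fluorescence readout. KDM5BΔAP 200 nM final; compound titration, 10 min RT preincubation; substrate mix 12.5 µM H3K4me3, 25 µM 2-OG, 50 µM Fe(II), 100 µM ascorbate, 0.25 mM NAD⁺, 0.25 U/mL FDH; ΔRFU over 30 min.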
IP6K1 inhibitor – blocks human inositol hexakisphosphate kinase 1 | Q92551 | IP6K1 kinase, ADP-Glo luminescence, 2 h; stronger effect = lower value | activity change, % (series mostly up to about 58 µM) | 140,000 tested, 0.81% active; in the data active means activity change below about -25%; further: on the % scale 0 is the no-effect control and ±100 the full control effect
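ADP-Glo luminescence measures ADP made by human IP6K1 during a 2 h RT reaction with ATP/IP6 (mix at 1.3 mM/130 uM); top library doses 57.5 and 19.1 uM final.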
SNCA viab count – cell viability loss counter-screen; HEK-293-SNCA-luc viability, GF-AFC fluorescence, 24 h; 150,000 tested, 0.12% active; Potency, µM (top dose mostly 57.1 µM), without a hit: at the top dose activity change, negative = cytotoxicity, most hits filed as cytotoxic; AID 1671193;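 further: potency means the concentration at half of the fitted maximal effect; 0% = DMSO-treated cells and -100% = medium-only wells without cells; nearly all actives have a fitted effect of over 30% in size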
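HEK-293-SNCA-luc cells (1500/well) plated 24 h, then exposed 24 h to a dilution series; GF-AFC added 30 min at 37C, fluorescence 405/540 nm; normalised to medium-only and DMSO wells, Hill fit.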
SNCA expr inhib – reduces expression of the alpha-synuclein gene; 140,000 tested, 0.17% active; HEK-293 SNCA-luciferase knock-in, luminescence, 24 h; Potency, µM (titrated, usually from 57.2 µM), without a hit: at the top dose activity change, negative = inhibition, actives largely listed as inhibitors; AID 1671194;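 further: potency means the concentration at half of the fitted maximal effect; plate controls were DMSO cells for no effect and cell-free wells for full effect; nearly all actives have a fitted effect of over 45% in size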
An asterisk follows results filed as active; i = inactive; ? = inconclusive; . = not tested or not shown; [ ] = dose if it differs, or a comment. Unless noted, the call rests on the fitted dose curve; in most records, active means well fitted curve in the direction sought with a large enough effect; inconclusive means small, poorly fitted or top-dose-only effect, or another doubt; inactive means no such curve, though single readings can be large; an effect the other way counts as inactive or inconclusive.

SMILES	KDM5B inhibitor	IP6K1 inhibitor	SNCA viab count	SNCA expr inhib
COc1ccc(CNc2ncnc3c2CN(C2CCCNC2)C(=O)CN3C)cc1OC (stereo not drawn)	?	-1	-3%	4%
COc1cc(CNC(=O)c2nc3nc(-c4ccccc4)c(Cl)cc3n2C)cc(OC)c1	35µM*	14	-5%[87.6 µM]	-3%[87.6 µM]
O=C(Nc1cccc(C(F)(F)F)c1)c1cnc2c(c1)N(Cc1ccccc1)CCC2	7.1µM*	2	-16%[87.6 µM]	-28%[87.6 µM]
COC(=O)[C@@H]1Cc2nc[nH]c2CN1Cc1ccc(NC(C)=O)cc1	?	12	-3%[87.6 µM]	-10%[87.6 µM]
COc1ccc(C(=O)N2CC[C@H]3COC(=O)N3c3cc(C)ccc3C2)cc1	i	2	-26%[87.6 µM]	21%[87.6 µM]
Cc1cc(C)c(C#N)c(N2CCC3(CCC(=O)N(CC(C)O)C3)CC2)n1 (stereo not drawn)	28µM*	21	-10%	2%
COCCOc1ccc(C(=O)N[C@@H]2CN(C(=O)Nc3ccc(F)cc3)CCC[C@H]2O)cc1	i	12	1%	3%
COc1ccc(C(=O)N[C@H]2[C@H](O)[C@H](O)C[C@@H]2c2ccc(N3CCOCC3)nc2)cc1OC	?	7	3%	-1%
COc1ccc(CN2CCCn3nc(C)c(-c4ccccc4Oc4ccccc4)c32)cc1O	?	4	?	6.3µM*
O=C1NCCN2CC3(CCN(C(=O)c4ccco4)CC3)CC12 (stereo not drawn)	28µM*	-10	0%	-9%
CCc1noc(-c2cccn3c(CNC(=O)c4ccc(F)c(F)c4)nnc23)n1	4µM*	-2	-13%	-22%
Cc1ccc(NC(=O)c2nc(S(C)(=O)=O)ncc2N(Cc2ccco2)Cc2cccs2)cc1C	i	-14	?	4%
COc1ccc(NC(=O)CN2C(=O)NC3(CCC(C)CC3)C2=O)cc1OC (stereo not drawn)	i	5	-3%	37%
COc1cc(F)ccc1-c1nccc2c(=O)cc(N3CCOCC3)oc12	35µM*	-16	-6%[87.6 µM]	31%[87.6 µM]
Cc1cc(C)c(CNC(=O)c2nc(-c3ccnn3C)cc3c2ccn3C(C)C)c(=O)[nH]1	32µM*	-11	2%[87.6 µM]	13%[87.6 µM]
COc1ccc(-c2nc3cnccn3c2NCCC(=O)N2CCCC(C)C2)cc1 (stereo not drawn)	28µM*	-3	?	21%
Cc1nc(SCC(=O)NC(C)(C#N)C(C)C)n(C2CCCC2)c1C (stereo not drawn)	i	.	.	.
CCC(C)Cc1c(C)sc2nc(CNc3ccccc3)[nH]c(=O)c12 (stereo not drawn)	i	.	.	.
Cc1ccccc1CC(=O)N1CCN(C(=O)c2nnn3c2COC(c2ccccc2)C3)CC1 (stereo not drawn)	i	5	4%	-4%
COc1ccc(CNC(=O)CCc2cn(Cc3cc(C)ccc3C)c3ccccc23)cc1OC	i	32	5%	?
Cc1ccc(C(=O)N2CCCC3(C2)Nc2cccnc2NC3=NC2CCCC2)cc1F (stereo not drawn)	28µM*	1	-19%	-6%
COCC1CN(C)CC12CCN(Cc1ccc(F)c(Cl)c1)CC2 (stereo not drawn)	28µM*	23	-6%	13%
O=C(NC1CCN(c2cc(-c3cccs3)[nH]n2)C1)c1ccc(F)cc1Cl (stereo not drawn)	16µM*	7	9%	6%
COc1ccc(-c2cc(C(=O)NCC3CC3)c3c(C4CCCN4)noc3n2)cc1 (stereo not drawn)	?	3	4%	-7%
COc1ccc(CC(=O)N2CCCN(c3cc(-c4ccc(Cl)cc4)[nH]n3)CC2)cc1	?	-4	-16%	-25%
SMILES	KDM5B inhibitor	IP6K1 inhibitor	SNCA viab count	SNCA expr inhib
O=C(N[C@@H]1CN(C(=O)Nc2ccc(F)cc2)CCC[C@H]1O)c1ccc(OCCN2CCCC2)cc1	28µM*	9	2%	14%
Cc1nnnn1-c1cccc(C(=O)N[C@H]2C[C@@H]3OCC[C@H]23)c1	i	-10	5%	-21%
c1ccc(-c2cc3c(cn2)NCCN(Cc2ccccn2)C3)cc1	35µM*	-15	-16%[87.6 µM]	28%[87.6 µM]
CCCNc1nc2ccccc2nc1C(=O)Nc1cccc(C)c1C	i	.	.	.
O=C(NCc1nnc2ccc(-c3ccccc3)nn12)c1ccccn1	28µM*	34	5%	14%
O=C(Cc1ccccc1Cl)NCc1nnc2cc(-c3nc(C4CC4)no3)ccn12	16µM*	4	4%	-3%
CCCNC(=O)CN1CCN(c2ncc(NC(=O)c3ccc(Cl)cc3)cc2C(=O)O)CC1	?	-23	-3%	38%
C[S+](=O)([O-])N1CCC(Cn2ccc3c(N4CCOCC4)nc(-c4cccc5[nH]ncc45)cc32)CC1	13µM*	-11	-8%	-1%
O=C(c1ccccc1F)N1CCC(C(=O)N2CCC(c3ccccc3)CC2)CC1	.	11	6%	4%
S=C(N/N=C1\CCCCC1C1CCCCC1)Nc1ccccc1 (stereo not drawn)	i	.	.	.
Cc1ccc(CNC(=O)c2sc3ncnc(N(C)C4CCCCC4)c3c2C)cc1	i	-6	-4%	?
Cc1cc(-c2cc3[nH]ccc3c(C(=O)NCc3c(C)cc(C)[nH]c3=O)n2)ccn1	11µM*	0	-16%[87.6 µM]	45%[87.6 µM]
COc1ccccc1NC(=O)Cn1nc2c3cc(F)ccc3n(Cc3cccc(C)c3)cc-2c1=O	i	7	-12%	-4%
CC(=O)Nc1ccc(NC(=O)c2nc(S(=O)(=O)Cc3ccc(F)cc3)ncc2Cl)cc1	?	0	7.9µM*	?
Clc1ccccc1Nc1cnc2ccc(N3CCOCC3)nn12	32µM*	3	-1%[87.6 µM]	-26%[87.6 µM]
CC(C)c1noc(-c2cccn3c(CNC(=O)CC4CCCCC4)nnc23)n1	?	19	7%	24%
Cc1cn2nc(C(=O)Nc3ccc(F)cc3)cc2c(N(C)Cc2ccccc2)n1	25µM*	15	-12%	8%
CCOC(=O)c1cnc2ccc(OC)cc2c1Nc1ccccc1CC	i	.	.	.
S=C(NCCCCCNC(=S)Nc1cccc(Cl)c1)Nc1cccc(Cl)c1	i	.	.	.
COc1cccc(-c2c(C(=O)Nc3cccc(Cl)c3)nc3sccn23)c1	.	-10	?	-30%
CCN(CCC(F)(F)F)C(=O)c1ccc2ccccc2n1	i	.	.	.
CCS(=O)(=O)c1ncc(Cl)c(C(=O)Nc2c(C(=O)Nc3cccc(C)c3)oc3ccccc23)n1	i	-5	-6%	19%
Cc1ccc(-c2ccc3nnc(CNC(=O)c4cccc(N(C)C)c4)n3n2)cc1C	i	-16	-10%	144%
CCN(CC)c1ccc(NC(=O)CCn2ccn3nc4c(c3c2=O)CCCC4)c(C)c1	?	18	?	-29%
CSCC(=O)Nc1nn(-c2ccc(F)cc2)c2cccc(N3CCOCC3)c12	25µM*	35	?	69%
CCCc1noc(-c2ccn3c(CNC(=O)c4ccccn4)nnc3c2)n1	?	11	5%	-8%
